sEH activator – soluble epoxide hydrolase activators, primary screen, biochemical, human sEH; Bifunctional epoxide hydrolase 2 (Homo sapiens), P34913; purified human sEH enzymatic activity, activator screen; activation, % at 2 µM; 91,000 compounds, 0.04% hits; AID 717, 2007; in the data active means activation above about 37%
CYP2C19 inhib – blockers of cytochrome P450 2C19 activity – biochemical, luminescence, ADME assay, primary screen; P33261; CYP2C19 Supersomes, luciferin-H EGE luminescence, 30 min; inhibition, % at 5 µM; 96,000 compounds, 21% hits;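 active means CYP2C19 inhibition above a set limit at 5 µM in the primary screen, cut at about 50% in these data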
Target sequence (P33261 whole entry, looked up): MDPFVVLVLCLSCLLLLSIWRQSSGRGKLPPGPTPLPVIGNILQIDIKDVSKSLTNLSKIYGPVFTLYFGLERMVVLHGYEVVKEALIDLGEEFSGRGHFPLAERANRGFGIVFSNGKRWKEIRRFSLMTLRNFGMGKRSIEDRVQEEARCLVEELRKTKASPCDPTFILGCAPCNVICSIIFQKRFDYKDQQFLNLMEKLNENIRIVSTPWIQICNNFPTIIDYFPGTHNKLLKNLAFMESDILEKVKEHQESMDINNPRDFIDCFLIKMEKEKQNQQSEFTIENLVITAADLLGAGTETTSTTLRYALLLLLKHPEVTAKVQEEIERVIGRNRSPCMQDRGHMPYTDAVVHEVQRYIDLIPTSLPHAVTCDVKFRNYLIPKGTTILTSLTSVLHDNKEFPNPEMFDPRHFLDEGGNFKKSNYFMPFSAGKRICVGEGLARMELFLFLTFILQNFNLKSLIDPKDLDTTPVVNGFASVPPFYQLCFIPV
CYP2C19 act – human CYP2C19 activators, primary screen, biochemical, luminescence; recombinant CYP2C19, luciferin-H EGE luminescence; stronger effect = higher value; 0 = fully inhibited enzyme, 1 = untreated enzyme; activation factor at 5 µM; 96,000 tested, under 10 active; AID 1025, 2008;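 active means activation factor of at least 2 at 5 µM in the primary screen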
CYP2C9 inh – blockers of cytochrome P450 2C9 activity – biochemical, luminescence, ADME assay, primary screen; P11712; CYP2C9 Supersomes, luciferin-H conversion; inhibition, % at 5 µM; 96,000 compounds, 20% hits;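 active means blocking of liver enzyme CYP2C9 beyond about 50% at 5 µM, limit read from the data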
sEH inhibitor – soluble epoxide hydrolase inhibitors, primary screen, biochemical, human sEH; Bifunctional epoxide hydrolase 2 (Homo sapiens), P34913; AID 707, 2007; inhibition, % at 2 µM; 91,000 compounds, 0.34% hits; recombinant human sEH enzymatic activity assay; in the data active means inhibition above about 80%
CYP2C9 act – human CYP2C9 activators, primary screen, biochemical, luminescence; Cytochrome P450 2C9 (Homo sapiens), P11712; recombinant CYP2C9, luciferin-H conversion; stronger effect = higher value; factor 1 = untreated enzyme, 0 = blocked; activation factor at 5 µM; 96,000 compounds, 1.4% hits;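 active means activation factor of 2 or more for CYP2C9 at a 5 µM dose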
A number is an active result; – = inactive; · = not tested or not shown. This is a sample that favours compounds with a hit; in the whole collection about 27% have one here.

SMILES | sEH activator | CYP2C19 inhib | CYP2C19 act | CYP2C9 inh | sEH inhibitor | CYP2C9 act
COc1ccccc1-n1cnc2cc(NCc3ccccn3)ccc21 | – | – | – | – | – | –
CSc1ccccc1C(=O)NCC1CCCO1 (stereo not given) | – | – | – | – | – | –
Cc1ccc(Oc2ccc3c(c2)C(=O)N(c2ccc(S(=O)(=O)Nc4nccs4)cc2)C3=O)cc1 | – | – | – | 64 | – | –
CCOC(=O)C1CCN(C(=O)Cc2ccc(OC)c(OC)c2)CC1 | – | – | – | – | – | –
CCOC(=O)c1[nH]c2ccc(Br)cc2c1NC(=O)CCN1CCN(C(=O)OCC)CC1 | · | – | – | 76 | · | –
CN1CCn2c1nc(N1CCCCC1)nc2=O | – | – | – | – | – | –
CCc1nnc(NC(=O)CSc2ncnc3c2cnn3-c2ccc(OC)cc2)s1 | – | – | – | – | – | –
O=C(Nc1cccc(Cn2cccn2)c1)c1cc2c(s1)CCCC2 | – | 54 | – | – | – | –
COc1ccc(CC(=O)Nc2oc(-c3ccccc3)c(-c3ccccc3)c2C#N)cc1OC | – | · | · | · | – | ·
Cc1nc(-c2ccccn2)sc1C(=O)Nc1ccc(F)cc1F | – | – | – | – | – | –
Cc1nc2c(sc3nc4c(cc32)COC(C)(C)C4)c(=O)n1Cc1ccccc1 | – | – | – | – | – | –
Cc1cnc(NC(=O)c2c(O)c3cccc4c3n(c2=O)CCC4)s1 | – | – | – | – | – | –
COC(=O)c1nn(-c2ccccc2)c(Cl)c1/C=N/OCc1ccc(C)cc1 | – | – | – | – | – | –
COc1ccc(Br)cc1/C=C/C(=O)Nc1c(C)cccc1C | – | – | – | – | – | 2.1
CC(=O)OCC1OC(n2ccc3ccccc32)C(OC(C)=O)C(OC(C)=O)C1OC(C)=O (stereo not given) | – | – | – | – | – | –
C=CCc1cc(C)cc(C)c1OCCn1cncn1 | – | · | · | · | – | ·
COc1ccc(CC(=O)Nc2nnc(C)s2)cc1 | – | – | – | – | – | –
CC(C)C(NC(=O)COc1ccc2ccccc2c1)C(=O)N/N=C/C=C/c1ccccc1 (stereo not given) | – | – | – | – | – | –
CCOc1ccc(Cc2nc(N)nc(N)n2)cc1 | – | · | · | · | – | ·
Cc1cccc(N2CCN(C(=O)c3c(C)nn(Cc4ccccc4Cl)c3C)CC2)c1C | – | – | – | – | – | –
COc1ccc(N2CCN(C(=O)c3ccc(Oc4ccc(C(F)(F)F)cn4)cc3)CC2)cc1 | – | – | – | – | – | –
COC(=O)C1=C(C)NC2=C(C(=O)CC(C)(C)C2)C1c1cn(Cc2ccc(Br)cc2)nc1-c1ccccc1 (stereo not given) | – | – | – | 71 | – | –
CCN1CCN(c2nc3c(c(=O)[nH]c(=O)n3C)n2CCSc2nc3ccccc3s2)CC1 | – | – | – | – | – | –
COc1ccccc1NC(=O)CN1CCN(CC(=O)Nc2ccc3c(c2)OCO3)CC1 | · | 87.6 | – | – | · | –
CCC(=O)Nc1cc(NC(=O)CSc2ncc(-c3ccc(F)cc3)n2Cc2ccco2)ccc1C | – | 91 | – | 95 | – | –
SMILES | sEH activator | CYP2C19 inhib | CYP2C19 act | CYP2C9 inh | sEH inhibitor | CYP2C9 act
COc1cc(=O)[nH]c(=O)n1CC(=O)c1ccccc1 | – | · | · | · | – | ·
O=C(CSc1nnc(-c2ccccn2)n1Cc1ccccc1)NC1CCCC1 | – | – | – | – | – | –
Cc1ccc(C(=O)N/N=C2\SCC(=O)N2c2cc(C)ccc2C)cc1 | – | · | · | · | – | ·
Nc1cc(N)c(OCC(F)(F)F)cc1OCC(F)(F)F | – | 74 | – | 55 | – | –
O=c1c2ccccc2nc(SCc2cn3ccsc3n2)n1-c1ccc(F)cc1 | – | 84 | – | 97 | – | –
Cc1ccc(NCc2nc3ccccc3n2C)cc1 | – | 95.9 | – | – | – | –
CCN(CC)S(=O)(=O)c1cccc(S(=O)(=O)N2CCCCC2)c1 | – | – | – | 53.3 | – | –
O=C1NCCc2c1[nH]c1c(Cl)ccc(Cl)c21 | – | – | – | – | – | 2.4
CCOC(=O)c1sc(N)c(C(=O)OCC)c1COC(=O)C1CC(=O)N(Cc2ccco2)C1 (stereo not given) | – | 91 | – | 98 | – | –
CC1CCCCC1NC(=O)CN1C(=O)NC(Cc2ccccc2)(Cc2ccccc2)C1=O (stereo not given) | – | 60 | – | – | – | –
O=C(CCCn1c(=S)[nH]c2cc3c(cc2c1=O)OCO3)N1CCN(c2ccccc2F)CC1 | – | – | – | – | – | –
Cc1ccc(NC(=O)NC2CCCN2S(=O)(=O)c2ccc(Cl)cc2)cc1 (stereo not given) | – | 73 | – | 87 | – | –
COc1ccccc1-c1nnc(Sc2nc([N+](=O)[O-])nn2C)o1 | – | – | – | – | – | –
CN(c1cccc(NC(=O)COc2ccccc2)c1)S(C)(=O)=O | – | – | – | – | – | –
CCOC(=O)C1/C(=N\O)CC(C)(O)C(C(=O)OCC)C1c1ccc(N(C)C)cc1 (stereo not given) | – | 84 | – | – | – | –
C=C(C)CNC(=S)N/N=C(\C)c1ccc(-n2ccnc2)cc1 | – | 100 | – | 100 | – | –
COC(=O)c1ccccc1NC(=O)Cn1cc(Br)cn1 | – | 60 | – | – | – | –
O=C1CN=C(Nc2cccc(C(F)(F)F)c2)N1C1CCCC1 | – | 71.8 | – | 81.6 | – | –
Cc1cccc(C)c1OCC(O)Cn1ccnc1C (stereo not given) | – | 53 | – | – | – | –
Cc1ccc(NS(=O)(=O)c2ccc(CCC(=O)NCCO)cc2)cc1 | – | 58 | – | 85 | – | –
COc1ccc(S(=O)(=O)NNC(=O)c2csc(-n3nc(C)cc3C(F)(F)F)n2)cc1 | – | – | – | – | – | –
CCOc1ccccc1NC(=O)CN(c1ccc(C)cc1)S(=O)(=O)c1c(C)noc1C | – | 99 | – | 96 | – | –
CCCCNC(=O)CC1C(=O)N(Cc2ccccc2)C(C)c2nc3ccccc3n21 (stereo not given) | · | 71 | – | – | · | –
COc1ccc(CNS(=O)(=O)c2cc(OCC(N)=O)c(C)cc2Cl)cc1 | – | – | – | – | – | –
CCNC(=O)Nn1c(-c2ccccc2)nc2ccccc2c1=O | – | – | – | – | – | –
COc1ccc(S(=O)(=O)N2CCN(c3cccc(C)c3C)CC2)cc1 | – | 96.9 | – | 87.5 | – | –
CCc1nnc(NC(=O)C2Cc3ccccc3CN2S(=O)(=O)c2ccc(C)cc2)s1 (stereo not given) | – | 98.8 | – | 63.8 | – | –
O=C1c2ccccc2C(=O)N1CSc1nnnn1-c1ccccc1 | – | 83 | – | – | – | 2.1
CC(C)NC(=O)CN1C(=O)NC(CCc2ccccc2)C1=O (stereo not given) | – | – | – | – | – | –
CS(=O)(=O)N(CC(=O)Nc1ccccc1)Cc1ccc(Cl)cc1 | – | 96.1 | – | 88.7 | – | –

Compound activity from PubChem.
